Experimental data taken from PubChem BioAssay (EPA / NIEHS).
The source made the active and inactive calls. The calls were made as follows: active = hit-call score of the fitted dose curve at least 0.9, where 1 is the maximum; inactive = score below 0.9.

What follows are compounds tested on Vascular cell adhesion molecule 1 (VCAM1), VCAM1 (gene 7412) (assay: BSK_4H_VCAM1: BioMAP Diversity Plus: 4H Assay for Vascular cell adhesion molecule 1 (VCAM1) Biomarker Activity (AID 2283033)). Details: primary human endothelial cells (HUVEC); actives raise or lower the signal.
Description: BSK_4H is a cell-based, multiplexed-readout assay that uses umbilical vein endothelium, a human vascular primary cell, with measurements taken at 24 hours after chemical dosing in a 96-well plate.BSK_4H_VCAM1 is an assay component measured in the BSK_4H assay. It measures VCAM-1 antibody related to regulation of gene expression using ELISA technology.Data from the assay component BSK_4H_VCAM1 was analyzed into 1 assay endpoint. This assay endpoint, BSK_4H_VCAM1, was analyzed with bidirectional fitting relative to DMSO as the negative control and baseline of activity. Using a type of binding reporter, gain or loss-of-signal activity can be used to understand changes in the signaling as they relate to the gene VCAM1. Furthermore, this assay endpoint can be referred to as a primary readout, because this assay has produced multiple assay endpoints where this one serves a signaling function. To generalize the intended target to other relatable targets, this assay endpoint is annotated to the cell adhesion molecules intended target family, where the subfamily is Immunoglobulin CAM.
The levels of cell surface (or secreted, indicated by the prefix "s") biomarker endpoints were measured by ELISA. Overt cytotoxicity to cells in confluent adherent cultures (all systems other than the BT system) was assessed by measuring total protein levels using sulforhodamine B (SRB) staining in parallel cultures at the time of biomarker measurements, indicated as SRB endpoints. For proliferation assays for adherent cell types, individual cell types are cultured at sub-confluence and relative cell numbers quantified by SRB staining at time points optimized for each system (48 h: 3C and CASM3C systems; 72 h: BT and HDF3CGF systems; 96 h: SAg system). SRB was performed by staining cells with 0.1% SRB after fixation with 10% TCA and reading wells at 560 nm.Viability and proliferation of PBMC (T cells) was quantified by Alamar Blue reduction for the SAg and BT systems. For PBMC viability (referred to as PBMC Cytotoxicity within the assay endpoint names), cells were plated (75,000/well in a 96-well plate) and then chemical samples added for 1 h before addition of activators, SEB and TSST-1 (20 ng/mL final concentration each). Cells were incubated for 90 h. Then, Alamar Blue (20 uL/well) (Invitrogen, Cat DAL1100) was added for 6 h, and the plates were read with a fluorescence microplate reader at 546/580 nm (excitation/emission). For PBMC proliferation, cells were plated and activated as above but incubated for only 16 h prior to addition of Alamar Blue. Plates were read after 6 h.

| Compound | outcome | AC50 |
| --- | --- | --- |
| NNC(=O)c1ccncc1 | inactive | – |
| Nc1ccn([C@@H]2O[C@H](CO)[C@@H](O)[C@@H]2O)c(=O)n1 | inactive | – |
| CCCCN1C(=O)[C@@H]([C@H](O)C2CCCCC2)NC(=O)C12CCN(Cc1ccc(Oc3ccc(C(=O)O)cc3)cc1)CC2 | inactive | – |
| c1ccc2c(c1)-c1cccc3c1c-2cc1ccccc13 | inactive | – |
| COc1cc2c(c(OC)c1OC)-c1ccc(OC)c(=O)cc1[C@@H](NC(C)=O)CC2 | inactive | – |
| C[Si](C)(C)C(F)(F)C(F)(F)C(F)(F)F | inactive | – |
| c1ccc2ncccc2c1 | inactive | – |
| CCn1nc(C)c2c1C(=O)NCC(c1ccc(O)cc1)=N2 | inactive | – |
| CC1(C)C(=O)N(Cl)C(=O)N1Cl | inactive | – |
| CCCCCCCCCC | inactive | – |
| CCc1ccc(O)c(C(C)(C)C)c1 | – | 31.1 µM (active) |
| FC(F)C(F)(F)COCC1CO1 (stereo not given) | inactive | – |
| CCCc1ccccc1 | inactive | – |
| Cc1nccn1-c1ccc(Sc2cccc(C3(C(N)=O)CCOCC3)c2)cc1 | – | 6.37 µM (active) |
| C[C@]12C=CC(=O)C=C1CC[C@H]1[C@@H]3C[C@@H](O)[C@](O)(C(=O)CO)[C@@]3(C)C[C@H](O)[C@@]12F | inactive | – |
| OCCC(F)(F)C(F)(F)C(F)(F)C(F)(F)F | inactive | – |
| CC(C)C(=O)Nc1ccc([N+](=O)[O-])c(C(F)(F)F)c1 | inactive | – |
| CCCOc1ccc(S(=O)(=O)N2CCN(CC)CC2)cc1-c1nc2c(CC)n(Cc3ccccn3)nc2c(=O)[nH]1 | inactive | – |
| CC(=O)c1ccccc1 | inactive | – |
| OCC(CO)(CO)CO | inactive | – |

| Compound | outcome | AC50 |
| --- | --- | --- |
| O=C1CN(N=Cc2ccc([N+](=O)[O-])o2)C(=O)N1 | inactive | – |
| Cc1nc(-c2ccccn2)ncc1C(=O)Nn1cc(C)c2cc(F)ccc21 | inactive | – |
| Cc1ncc([C@@H](CCCCCCc2ccc3c(n2)NCCC3)CC(=O)O)cn1 | inactive | – |
| NC(=O)N(O)[C@@H]1COc2cc(OCc3ccccc3)ccc21 | inactive | – |
| CCCCC(CC)C(=O)OCCOCCOCCOC(=O)C(CC)CCCC (stereo not given) | inactive | – |
| O=S1(=O)CCCO1 | inactive | – |
| FC(F)(F)COC(OCC(F)(F)F)OCC(F)(F)F | inactive | – |
| O=c1[nH]cnc2c1ncn2[C@H]1CC[C@@H](CO)O1 | inactive | – |
| OC(O)(C(F)C(O)(O)C(F)(F)F)C(F)(F)F | inactive | – |
| O=C(O)c1cccc(C(=O)O)c1 | inactive | – |
| C[C@@H](Oc1ccc(CNC(=O)c2cccnc2Oc2ccc3c(c2)OCO3)c(F)c1)C(=O)O | inactive | – |
| OCc1c[nH]c2ccccc12 | inactive | – |
| O=C(O)c1cccc(C[C@@H]2COc3ccc(OCc4nc5cc(F)ccc5s4)cc3[C@@H]2O)c1 | inactive | – |
| Cn1c(=O)c2[nH]cnc2n(C)c1=O | inactive | – |
| O=S(=O)(O)c1ccc(N=Nc2c(O)ccc3cc(S(=O)(=O)O)ccc23)cc1 | inactive | – |
| NC(=O)N1c2ccccc2C=Cc2ccccc21 | inactive | – |
| CCCCOC(=O)c1ccccc1 | inactive | – |
| NCC(F)(F)C(F)(F)C(F)(F)C(F)(F)F | inactive | – |
| FC(F)=C(F)C(F)(F)C(F)(F)C(F)(F)C(F)(F)C(F)(F)C(F)(F)F | inactive | – |
| CC(C)CC(C)O (stereo not given) | inactive | – |
